Test results from PubChem BioAssay.
For part of these data: Entries with a potency or affinity are not part of this list. Calls of active or inactive are those of the source.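 Rule for the calls, unless noted: active = fluorescence ratio normalized to control raised more than 50% in primary screen plus both repeat runs; inactive = the rest.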

Key:
[1] = system: TRPC4 beta (transient receptor potential cation channel C4), mouse; test: TRPC4 cation channel opening, retest – cell-based, Fluo4 calcium, HEK293 TRPC4beta/mu-opioid, duplicates, 10 µM, confirmation (AID 2426); conditions: Fluo4 calcium fluorescence, at 10 µM; hits give high values
[2] = system: transient receptor potential cation channel C4 beta (TRPC4), mouse; test: TRPC4 cation channel opening, second retest – cell-based, second round, Fluo4, HEK293 TRPC4beta/mu-opioid, 1 µM, confirmation (AID 2461;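 active = primary screen active and over 50% activation in each of two duplicate runs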); conditions: Fluo4 calcium fluorescence, at 1 µM; hits give high values
[3] = system: TRPC4 (transient receptor potential cation channel C4 beta), mouse; test: potentiation of DAMGO EC20 TRPC4 response – cell-based, second round, Fluo-4, HEK293 TRPC4beta/mu-opioid, 1 µM, confirmation (AID 2554;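 active = primary screen hit whose fluorescence ratio, in both repeats, exceeds the weak agonist control mean by 3 SD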); conditions: DAMGO EC20, Fluo-4 calcium flux, at 1 µM; hits give high values
[4] = system: TRPC4 beta (transient receptor potential cation channel C4), mouse; test: potentiation of DAMGO EC20 TRPC4 response – cell-based, Fluo-4, HEK293 TRPC4beta/mu-opioid, confirmation (AID 2555;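 active = primary screen hit whose calcium fluorescence ratio, in both repeats, exceeds the weak agonist control mean by 3 SD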); conditions: DAMGO EC20, Fluo-4 calcium flux, at 10 µM; hits give high values
[5] = target: Short transient receptor potential channel 4 (Mus musculus) (UniProt Q9QUQ5); test: blockers of DAMGO-evoked TRPC4 calcium flux – cell-based, Fluo4, HEK293 TRPC4beta/mu-opioid, confirmation (AID 2636;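 active = calcium signal cut by more than 3 SD below the full-agonist control yet still positive, in both repeats and the earlier primary screen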); conditions: at 10 µM; hits give high values
[6] = target: Short transient receptor potential channel 4 (Mus musculus) (UniProt Q9QUQ5); test: blockers of DAMGO-evoked TRPC4 calcium flux – cell-based, second round, Fluo4, HEK293 TRPC4beta/mu-opioid, 1 µM, confirmation (AID 2637;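 active = calcium signal ratio cut to more than 3 SD under the fully stimulated control mean yet still positive, in both repeats and the primary screen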); conditions: at 1 µM; hits give high values
[7] = target: Short transient receptor potential channel 4 (Mus musculus) (UniProt Q9QUQ5); test: calcium entry via TRPC4 opening agents – cell-based, HEK293 TRPC4/mu-opioid, Fluo-4 calcium, dose response (AID 434937;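 active = primary screen activator hit with a dose response curve and TRPC4 channel activation at any tested dose; inactive = no activation, no dose response, or not a primary hit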)
[8] = target: Short transient receptor potential channel 4 (Mus musculus) (UniProt Q9QUQ5); test: potentiation of DAMGO-evoked TRPC4 calcium signal – cell-based, HEK293 TRPC4/mu-opioid, Fluo-4 calcium, EC20 DAMGO, dose response (AID 434941;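 active = earlier screen potentiator hit that boosts the TRPC4 ion channel at some dose, with a dose response; inactive = no potentiation, no dose response, or not a prior hit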;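 note: calcium entry triggered by an EC20 dose of DAMGO at the co-expressed mu-opioid receptor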)
[9] = target: Short transient receptor potential channel 4 (Mus musculus) (UniProt Q9QUQ5); test: block of DAMGO-driven TRPC4 calcium entry – cell-based, HEK293 TRPC4/mu-opioid, Fluo-4 calcium, dose response (AID 434942;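 active = primary screen inhibitor hit that blocks the TRPC4 channel at some tested dose, yielding a dose curve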)
[10] = target: Short transient receptor potential channel 6 (Mus musculus) (UniProt Q61143); test: TRPC6 blockade by TRPC4 inhibitor hits – cell-based, HEK293, membrane potential dye, duplicate, selectivity assay for TRPC4 inhibitor project, confirmation (AID 434948;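 active = active in primary screen and both duplicates, each dropping signal beyond three positive-control SD with fluorescence still positive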); conditions: HEK293 TRPC6, membrane potential dye fluorescence, at 10 µM, stimulated with maximal-effect acetylcholine; hits give high values
[11] = target: Short transient receptor potential channel 6 (Mus musculus) (UniProt Q61143); test: TRPC6 opening by TRPC4 activator hits – cell-based, HEK293, membrane potential dye, duplicate, selectivity assay for TRPC4 activator project, confirmation (AID 434950;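 active = membrane potential signal rise above negative control mean plus 3 SD in both duplicates, also active in the earlier TRPC4 screen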); conditions: HEK293 TRPC6, membrane potential fluorescence, at 10 µM; activation: hits give high values; outcome: activation
[12] = target: Short transient receptor potential channel 6 (Mus musculus) (UniProt Q61143); test: positive modulators of mouse TRPC6 channel – HEK293 cells, membrane potential dye, duplicate, selectivity assay for TRPC4 potentiator project, confirmation (AID 434952;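 active = compound raising the membrane signal above positive-control mean plus 3 SD in both repeats, and a primary screen hit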); conditions: HEK293 TRPC6, membrane potential dye fluorescence, at 10 µM, maximal acetylcholine added after compound; hits give high values
[13] = target: Short transient receptor potential channel 4 (Mus musculus) (UniProt Q9QUQ5); test: calcium flux activators in TRPC4/5HT1a cells, counter-screen for TRPC4 activator project, cell-based, second counter screen, HEK293 TRPC4/5HT1a, Fluo-4 (AID 434977;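 active = calcium signal rise above buffer-control mean plus 5 SD in both duplicates, and also a hit in the primary screen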); conditions: Fluo-4 calcium flux, at 10 µM; hits give high values
[14] = serotonin-gated TRPC4 signal block – cell-based, second counter screen, HEK293 TRPC4/5HT1a, Fluo-4, counter-screen for TRPC4 inhibitor project, confirmation (AID 434978;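 active = primary screen active whose calcium signal fell more than 3 SD beyond the full-serotonin control mean in both duplicate plates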;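 note: serotonin given first at submaximal then at maximal dose after compound preincubation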); conditions: Fluo-4 calcium flux, at 10 µM, serotonin added to trigger calcium flux; hits give high values
[15] = system: TRPC4 (mouse), co-expressed with 5HT1a in HEK293; test: enhancement of serotonin-evoked TRPC4 response – cell-based, second counter screen, HEK293 TRPC4/5HT1a, Fluo-4, counter-screen for TRPC4 potentiator project, confirmation (AID 434979;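 active = signal rise over 3 SD above mean of control wells given weak agonist, in both repeats and first screen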); conditions: Fluo-4 calcium flux, at 10 µM, serotonin added at its EC20 dose; hits give high values
[16] = nonspecific calcium rise without TRPC4 – cell-based, HEK293 mu-opioid receptor line, counter-screen for TRPC4 activator project, confirmation (AID 449723;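 active = hit in primary screen, with calcium signal over 5 SD above buffer well mean in both duplicates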;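 note: counter screen cells carry the mu-opioid receptor alone and lack TRPC4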); conditions: HEK293 mu-opioid cells, Fluo-4 calcium fluorescence, at 10 µM; hits give high values
[17] = nonspecific potentiation of DAMGO calcium response – cell-based, HEK293 mu-opioid receptor line, counter-screen for TRPC4 allosteric potentiator project, confirmation (AID 449724;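 active = calcium signal rise more than 3 SD above the low-dose agonist control mean, in both duplicate plates and the primary screen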); conditions: HEK293 mu-opioid receptor cells, Fluo-4 calcium flux, at 10 µM, compound added before EC20 DAMGO stimulus; hits give high values

Short transient receptor potential channel 6 (Mus musculus), sequence (Q61143 whole entry, looked up): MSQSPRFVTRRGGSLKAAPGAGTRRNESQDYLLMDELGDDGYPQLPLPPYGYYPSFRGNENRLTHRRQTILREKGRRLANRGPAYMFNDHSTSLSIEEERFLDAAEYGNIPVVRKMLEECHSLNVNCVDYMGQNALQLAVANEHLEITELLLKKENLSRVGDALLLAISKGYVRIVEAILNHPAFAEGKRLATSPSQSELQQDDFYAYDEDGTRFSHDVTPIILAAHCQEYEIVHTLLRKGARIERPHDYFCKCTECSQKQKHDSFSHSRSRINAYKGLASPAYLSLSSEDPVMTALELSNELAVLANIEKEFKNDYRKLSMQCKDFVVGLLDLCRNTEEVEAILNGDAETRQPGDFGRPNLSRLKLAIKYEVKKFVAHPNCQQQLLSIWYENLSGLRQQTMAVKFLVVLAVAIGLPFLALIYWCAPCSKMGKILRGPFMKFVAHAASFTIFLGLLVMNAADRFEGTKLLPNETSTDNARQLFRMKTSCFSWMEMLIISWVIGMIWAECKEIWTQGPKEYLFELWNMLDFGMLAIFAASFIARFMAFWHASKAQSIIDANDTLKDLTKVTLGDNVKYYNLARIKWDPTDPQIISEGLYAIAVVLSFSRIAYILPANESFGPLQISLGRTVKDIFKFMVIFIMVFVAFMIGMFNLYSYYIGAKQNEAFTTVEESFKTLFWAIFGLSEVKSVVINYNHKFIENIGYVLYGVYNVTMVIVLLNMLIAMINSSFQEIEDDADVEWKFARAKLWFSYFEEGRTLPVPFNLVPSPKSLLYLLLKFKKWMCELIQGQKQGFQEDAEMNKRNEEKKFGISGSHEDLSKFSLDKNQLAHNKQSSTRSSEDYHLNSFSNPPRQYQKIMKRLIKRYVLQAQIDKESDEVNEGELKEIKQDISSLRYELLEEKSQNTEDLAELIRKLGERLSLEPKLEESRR
Short transient receptor potential channel 4 (Mus musculus), sequence (Q9QUQ5 whole entry, looked up): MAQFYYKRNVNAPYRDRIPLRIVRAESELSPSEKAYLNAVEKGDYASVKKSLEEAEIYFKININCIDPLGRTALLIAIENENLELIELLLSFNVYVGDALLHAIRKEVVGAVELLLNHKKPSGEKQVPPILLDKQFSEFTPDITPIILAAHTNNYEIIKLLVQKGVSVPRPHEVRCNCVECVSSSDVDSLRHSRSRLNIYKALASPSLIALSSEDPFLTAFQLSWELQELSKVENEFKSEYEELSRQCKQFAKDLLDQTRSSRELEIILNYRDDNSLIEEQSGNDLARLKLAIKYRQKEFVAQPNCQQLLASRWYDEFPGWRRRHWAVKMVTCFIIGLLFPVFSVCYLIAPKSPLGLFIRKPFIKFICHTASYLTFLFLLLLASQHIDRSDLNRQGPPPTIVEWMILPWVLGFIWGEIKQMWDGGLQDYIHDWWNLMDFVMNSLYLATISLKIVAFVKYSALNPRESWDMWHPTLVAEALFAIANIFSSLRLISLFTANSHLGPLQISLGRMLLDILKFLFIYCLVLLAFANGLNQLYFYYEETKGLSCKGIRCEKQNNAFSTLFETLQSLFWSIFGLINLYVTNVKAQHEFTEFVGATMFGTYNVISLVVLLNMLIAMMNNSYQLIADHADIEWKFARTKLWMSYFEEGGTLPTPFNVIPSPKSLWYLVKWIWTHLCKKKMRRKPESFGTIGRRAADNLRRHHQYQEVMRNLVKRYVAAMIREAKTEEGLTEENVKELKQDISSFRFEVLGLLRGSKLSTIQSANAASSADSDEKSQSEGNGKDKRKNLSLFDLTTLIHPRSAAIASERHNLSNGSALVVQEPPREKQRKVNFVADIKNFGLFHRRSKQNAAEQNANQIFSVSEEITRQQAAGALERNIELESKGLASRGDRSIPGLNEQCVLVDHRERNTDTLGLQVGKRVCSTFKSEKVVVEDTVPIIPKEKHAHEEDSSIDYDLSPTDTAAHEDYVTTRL

SMILES | outcome [1] | outcome [2] | outcome [3] | potentiation [4] | outcome [5] | outcome [6] | outcome [7] | outcome [8] | outcome [9] | outcome [10] | outcome [11] | outcome [12] | outcome [13] | outcome [14] | potentiation [15] | outcome [16] | outcome [17] | outcome [4] | outcome [15]
CCc1c(C)nc2c(-c3ccccc3)c(C)nn2c1Nc1ccc(NC(C)=O)cc1 | inactive | inactive | inactive | 14% (active) | inactive | inactive | inactive | inactive | inactive | inactive | inactive | inactive | inactive | inactive | 74% (active) | inactive | inactive |  | 
N=C(N)SCc1cn2ccccc2n1 | inactive | inactive | inactive |  | inactive | inactive | inactive | inactive | inactive | inactive | inactive | inactive | inactive | inactive | 8.53% (active) | inactive | inactive | inactive | 
CSCC[C@H](NC(=O)N1CCn2c1nc1ccccc12)C(=O)NCc1ccc(F)cc1 | inactive | inactive | inactive | 27% (active) | inactive | inactive | inactive | inactive | inactive | inactive | inactive | inactive | inactive | inactive |  | inactive | inactive |  | inactive
Cc1ccc2oc(C(=O)N3CCC(O)(c4ccccc4)CC3)c(C)c2c1 | inactive | inactive | inactive | 11% (active) | inactive | inactive | inactive | inactive | inactive | inactive | inactive | inactive | inactive | inactive | 27.2% (active) | inactive | inactive |  | 
COc1ccc(C(=O)CCC(=O)Nc2cccc(Cl)c2)cc1 | inactive | inactive | inactive | 10% (active) | inactive | inactive | inactive | inactive | inactive | inactive | inactive | inactive | inactive | inactive | 22.1% (active) | inactive | inactive |  | 
CC(=O)Nc1nc(-c2ccc3c(c2)CCN3C(=O)C2CC2)c(C)s1 | inactive | inactive | inactive |  | inactive | inactive | inactive | inactive | inactive | inactive | inactive | inactive | inactive | inactive |  | inactive | inactive | inactive | inactive
CCN(CC)c1ccc(/C=N/NC(=O)CNC(=O)c2ccccn2)cc1 | inactive | inactive | inactive |  | inactive | inactive | inactive | inactive | inactive | inactive | inactive | inactive | inactive | inactive |  | inactive | inactive | inactive | inactive
Clc1ccc(N=C2SCC3CCCCN23)cc1 (stereo not given) | inactive | inactive | inactive | 10% (active) | inactive | inactive | inactive | inactive | inactive | inactive | inactive | inactive | inactive | inactive | 35.2% (active) | inactive | inactive |  | 
O=C(c1ccccc1F)N1CCN(c2ccc([N+](=O)[O-])c3cccnc23)CC1 | inactive | inactive | inactive | 18% (active) | inactive | inactive | inactive | inactive | inactive | inactive | inactive | inactive | inactive | inactive | 16.5% (active) | inactive | inactive |  | 
NS(=O)(=O)c1ccc(NN=C2CCN(Cc3ccccc3)CC2)c([N+](=O)[O-])c1 | inactive | inactive | inactive |  | inactive | inactive | inactive | inactive | inactive | inactive | inactive | inactive | inactive | inactive | 16.3% (active) | inactive | inactive | inactive | 
CC[n+]1c(/C=C/Nc2ccccc2)sc2ccccc21 | inactive | inactive | inactive |  | inactive | inactive | inactive | inactive | inactive | inactive | inactive | inactive | inactive | inactive |  | inactive | inactive | inactive | inactive
COc1ccc(N(C(=O)c2snc(C(N)=O)c2N)C(C(=O)NC2CCCCC2)c2ccc(C)o2)c(OC)c1 (stereo not given) | inactive | inactive | inactive |  | inactive | inactive | inactive | inactive | inactive | inactive | inactive | inactive | inactive | inactive |  | inactive | inactive | inactive | inactive
Cc1ccc(SC(CC(=O)c2ccc(C(C)(C)C)cc2)C(=O)O)cc1 (stereo not given) | inactive | inactive | inactive |  | inactive | inactive | inactive | inactive | inactive | inactive | inactive | inactive | inactive | inactive |  | inactive | inactive | inactive | inactive
CCOC(=O)c1ccc(N=C2C(=S)N(c3ccc(C(=O)OCC)cc3)C(=N)N2/N=C/c2ccccc2)cc1 | inactive | inactive | inactive |  | inactive | inactive | inactive | inactive | inactive | inactive | inactive | inactive | inactive | inactive |  | inactive | inactive | inactive | inactive
O=C(OCC(=O)N1CCOCC1)c1cccc(S(=O)(=O)N2CCCc3ccccc32)c1 | inactive | inactive | inactive |  | inactive | inactive | inactive | inactive | inactive | inactive | inactive | inactive | inactive | inactive | 10.2% (active) | inactive | inactive | inactive | 
